Among all 360,000 compounds or so, about 4,500 (1.2%) were called active. Shown is part of a subset that was picked to be rich in actives. A number with no mark means an inactive call. Cut-off read from the data, not from the text of the source: active = inhibition above about 30%; inactive = the rest.
Assay: GDH-TPI coupling enzyme inhibitors, primary screen, artefact control for M. tuberculosis FBA inhibitor project, biochemical, absorbance, full deck (AID 588335);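 note: 0% = DMSO wells and 100% = wells lacking the enzyme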
Details: GDH-TPI coupled enzyme counterscreen, NADH absorbance; at 4.8 µM; active compounds read high

Structure (SMILES)	inhibition
CCCCn1c(O)c(N=NC(=O)Cn2c(C(F)(F)F)nc3ccccc32)c2ccccc21	-14.8%
Cc1c(NC(=O)C(=O)N/N=C/c2cccs2)c(=O)n(-c2ccccc2)n1C	6.43%
COc1cccc(/C=C(/CC(=O)Nc2ccc(N3CCOCC3)cc2)c2nc3ccccc3s2)c1	32.1% (active)
CCCCn1c(N)c(N2CCOCC2)c(=O)n(CC(=O)NCCc2ccccc2)c1=O	8.07%
C/C(=N\NS(=O)(=O)c1cccc([N+](=O)[O-])c1)c1cc2ccccc2o1	22.8%
COCCNC(=S)N(CCc1c(C)[nH]c2ccc(C)cc12)Cc1cccnc1	0%
CC1(C)CC(=O)C(C2c3ccccc3S(=O)(=O)c3ccccc32)C(=O)C1	3.51%
Cc1cc(/C=C2/SC(=O)N(CC(=O)N3CCCC3)C2=O)ccc1N1CCOCC1	1.85%
COc1ccc(S(=O)(=O)NC(C)C(=O)NCc2ccncc2)cc1Cl (centres undefined)	-4.46%
COc1ccccc1C1=CC(=O)CCC1	10.9%
CCN(CC)CCn1c(N)c(S(=O)(=O)c2ccccc2)c2nc3ccccc3nc21	31% (active)
CCOCCCNC(=O)C(NC(=O)c1ccc(=O)[nH]c1)c1ccc(Cl)cc1 (centres undefined)	14.7%
O=C(Oc1cccc(NC2=NS(=O)(=O)c3ccccc32)c1)c1ccncc1	0.95%
O=C(CN1C(=O)NC2(CCCCCC2)C1=O)Nc1ccc([N+](=O)[O-])cc1	22.4%
CC1CCN(C2=NC(=O)/C(=C/c3cn[nH]c3-c3ccccc3)S2)CC1	33.8% (active)
COc1ccc2[nH]c(=O)c(CNc3ccc(C)c(C)c3)cc2c1	7.26%
CC(C)c1ccc(S(=O)(=O)N2CCN(C(=O)CN3C(=O)NC(C)(c4ccccc4)C3=O)CC2)cc1 (centres undefined)	-2.79%
Cc1ccc(N2CCN(S(=O)(=O)N(C)C)CC2)cc1Cl	8.64%
O=C(NCc1cccs1)c1ccc2c(c1)ncn2C1CCCC1	-1.75%
O=C(/C=C/c1ccco1)NC(=S)Nc1ccccc1Br	35.7% (active)
CC(/C=N/NC(=O)c1cc(-c2ccc3ccccc3c2)n[nH]1)=C\c1ccco1	17%
Cn1c(SCC(=O)c2ccccc2)ncc(C(=O)Nc2ccc(F)cc2)c1=O	2.1%
O=C(c1cccs1)C1C(c2ccc(Br)cc2)NC(=S)NC1(O)C(F)(F)F (centres undefined)	12.2%

Structure (SMILES)	inhibition
CC1C(=O)N2CCCc3cc(S(=O)(=O)NCc4ccc(F)cc4)cc1c32 (centres undefined)	6.01%
CC(C)NS(=O)(=O)c1ccc(NC(=O)c2cccnc2)cc1	-0.48%
CC(C)=CC(=O)Nc1nnc(-c2ccc(F)cc2)s1	2.46%
COc1ccccc1C(=O)Nn1c(-c2cccs2)nc2ccccc2c1=O	17.9%
CCOC(=O)c1nc(Nc2ccc(C(=O)OC)cc2)c2ccccc2n1	33.2% (active)
O=C(CN1C(=O)NC2(CCCC2)C1=O)OCCOc1ccc(F)cc1	-5.15%
CSc1nc2ccccc2cc1/C=C(\C#N)c1ccc(Cl)cc1Cl	12.3%
O=C1C2C3C=CC(C4CC34)C2C(=O)N1/N=C/c1ccc(-c2ccccc2[N+](=O)[O-])o1 (centres undefined)	50.6% (active)
CCc1nc2cccnc2n1-c1ccc(C(=O)O)cc1	0.86%
O=C(Nc1nnc(Cc2ccc(Cl)cc2)s1)c1ccncc1	16.2%
CCOC(=O)N1CCC(NC(=O)C(C)n2c3ccccc3c3cnn(C)c(=O)c32)CC1 (centres undefined)	1.24%
CCCCC(=O)Nc1nc(C)c(-c2csc(Nc3ccc(Cl)cc3)n2)s1	11.2%
OCCNc1nc2ccccc2n1-c1ncnc2sc3c(c12)CCC3	7.12%
O=C(O)CC(Cc1ccccc1)C(=O)Nc1ccc([N+](=O)[O-])cc1 (centres undefined)	19.3%
COc1cc(/C=C/C(=O)Nc2ccc(OC)c(S(=O)(=O)N3CCOCC3)c2)ccc1OCC#N	34.9% (active)
COC(=O)c1sc2[nH]c(=S)n(N)c(=O)c2c1C	31.6% (active)
Cc1ccc(C(=O)NCC(c2cccs2)N(C)C)cc1S(=O)(=O)N1CCOCC1 (centres undefined)	3.9%
CCN(c1ccc(NC(=O)COC(=O)CCc2nc3ccccc3n2-c2ccccc2)cc1)C(C)C	8.52%
CCOC(=O)C=Cc1ccc(C(=O)OCC)[nH]1	46.3% (active)
O=C(CNS(=O)(=O)c1ccc2c(c1)OCCCO2)N1CCN(c2ccc(F)cc2)CC1	6.99%
O=C(O)C1CCCN1S(=O)(=O)c1ccc2c(c1)CCC2 (centres undefined)	-0.82%
C[C@H]1CN([C@@H](C)CO)C(=O)CCCn2cc(nn2)CO[C@@H]1CN(C)S(=O)(=O)c1ccc(-c2ccccc2)cc1	5.15%
O=C(NCCCO)/C(=C\C=C\c1ccccc1)NC(=O)c1ccccc1Cl	34.7% (active)

Structure (SMILES)	inhibition
CCn1c(O)c(N=NC(=O)c2cccc(S(=O)(=O)N3CCCCC3)c2)c2ccccc21	4.32%
COCCN1C(=O)C(=O)/C(=C(/O)c2ccc(S(=O)(=O)N3CCCCC3)cc2)C1c1ccc(OC)c(OC)c1 (centres undefined)	33.3% (active)
COc1cc(/C=C/C(=O)OCC(=O)N2CCOCC2)ccc1OCC#N	5.68%
COc1ccccc1CNC(=O)COn1nnc2ccc(S(=O)(=O)N3CCOCC3)cc21	-5.57%
CCC(C)C1(C2CCCC2)NC(=O)NC1=O (centres undefined)	0.88%
COc1ccc(CC(=O)Nc2cc(S(=O)(=O)N3CCCCC3)ccc2N2CCN(C)CC2)cc1	-4.44%
O=C(NCc1cccnc1)c1cccnc1Sc1ccc(Cl)cc1	-0.62%
CC1(C(=O)NCc2ccc(F)c(F)c2)Cc2c(-c3ccc4c(c3)OCO4)ccnc2O1 (centres undefined)	0%
CN(CC(=O)Nc1ccccc1F)CC(=O)Nc1ccccc1Br	-8.02%
CC(C)(C)c1csc(NC2=NS(=O)(=O)c3ccccc32)n1	36.1% (active)
O=C(CC(=O)c1cccnc1)c1ccccc1	31.5% (active)
CC1Cc2ccccc2N1C(=O)c1cc2sccc2n1Cc1ccccc1 (centres undefined)	-0.44%
CC(C)C(=O)N1CC(=O)Nc2ccc(F)cc2C1c1ccc(F)cc1 (centres undefined)	2.76%
Cc1ccc(C(=O)/C=C/Nc2ccc(S(=O)(=O)Nc3onc(C)c3C)cc2)cc1	21.6%
Cn1c(-c2ccc(C(=O)c3ccccc3)s2)nc2ccccc21	38.1% (active)
O=C(NN=CC=Cc1ccccc1)C(O)C(O)C(=O)NN=CC=Cc1ccccc1 (centres undefined)	20.2%
COC(=O)c1[nH]c2ccc(Br)cc2c1NC(=O)Oc1ccccc1	8.96%
CN1CCN(C(=O)/C(=C\c2cccs2)NC(=O)c2cccs2)CC1	30.9% (active)
CCC1S/C(=N/N=C/c2ccco2)NC1=O (centres undefined)	48.7% (active)
CCOC(=O)c1cc2cc(C)ccc2[nH]1	8.07%
CCOC(=O)c1c(C)n(C)c2ccc(OC)c(NS(=O)(=O)CC)c12	2.65%
COCCN(CCOC)c1nc(N)c2c(N)nc3c(c2c1C#N)CC(=O)N3Cc1ccc(Cl)cc1	13.7%
Cc1ccc2cc(/C=N/NC(=O)[C@@H]3CCCN3)c(Cl)nc2c1	33.2% (active)

Structure (SMILES)	inhibition
COc1ccc(S(=O)(=O)N2CCCCCC2)cc1NC(=O)Cc1ccc(OC)c(OC)c1	-2.16%
NS(=O)(=O)c1ccc(NC(=O)COC(=O)CCc2c[nH]c3ccccc23)cc1	4.09%
Cn1c(Cn2nnc3ccccc32)nnc1SCC(=O)c1ccccc1F	-1.22%
Cc1[nH]c2ccccc2c1/C=C(/C#N)C(=O)NC(C)C	6.92%
Cc1ccc(C(=O)N/C(=C/c2cccs2)C(=O)N2CCCCC2)cc1	1.16%
COc1ccc(Nc2cc(Sc3ccc(OC)cc3)ncn2)cc1	-3.81%
C/C(=N\Nc1cccc(C(=O)O)c1)c1ccc2c(c1)Nc1ccccc1S2	7.28%
NC(=O)Cn1nc([N+](=O)[O-])nc1Oc1ccc(Br)cc1	-2.44%
CC(=O)Nc1nc(C)c(-c2csc(Nc3ccc(S(N)(=O)=O)cc3)n2)s1	33.8% (active)
COc1ccc2nc(C)cc(Nc3cccc(C(=O)O)c3)c2c1	32.2% (active)
COc1ccc2[nH]c3c(c2c1)CCN1C(=O)C(CC(=O)NCc2cccc(C(F)(F)F)c2)C[C@H](C(=O)N2CCOCC2)[C@@]31C (some centres undefined)	-0.94%
CN(C(=O)CN1C(=O)S/C(=C\c2ccccc2F)C1=O)C1CCS(=O)(=O)C1 (centres undefined)	9.17%
COc1cccc(N2CCN(C3CC(=O)N(c4ccc(Cl)cc4)C3=O)CC2)c1 (centres undefined)	-9.65%
C/C(=N\NC(=O)c1cccnc1)c1ccc(-n2ccnc2)cc1	12.6%
Cc1ccc(/C=N/NC(=S)Nc2cccc(S(=O)(=O)N(C)C)c2)o1	55.8% (active)
Cc1ccc(NC2=NC(c3ccccc3)n3c(nc(C)cc3=O)N2)cc1 (centres undefined)	4.69%
Cc1nonc1C(=O)N/N=C/c1ccc(O)cc1	29.1%
Nc1c(-c2ccc(F)cc2)cnn1C1CCS(=O)(=O)C1 (centres undefined)	3.77%
OC(c1ccccc1)c1nc(/C=C/c2ccc(C(F)(F)F)cc2)cs1 (centres undefined)	7.08%
CCOc1cc(C)ccc1OCc1nnc(SCC(=O)Nc2cccc(C(=O)O)c2)n1-c1ccccc1	5.71%

Source: PubChem BioAssay AID588335 (The Scripps Research Institute Molecular Screening Center, 2011)
